DAX1 inh-1 – DAX1 (NR0B1) inhibitors, primary screen, cell-based, HEK293, Gal4-DAX1, luciferase luminescence; Nuclear receptor subfamily 0 group B member 1 (Homo sapiens), P51843; HEK293 Gal4-DAX1 luciferase reporter; inhibition, % at 6.75 µM; 340,000 compounds, 0.99% hits;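 active means inhibition above the mean over all tested compounds plus 3 SD, cut at about 4.2% in these data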;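 further: inhibition shows as a rise in luminescence from relieved DAX1 repression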
Target sequence (P51843 207-470 limits assumed): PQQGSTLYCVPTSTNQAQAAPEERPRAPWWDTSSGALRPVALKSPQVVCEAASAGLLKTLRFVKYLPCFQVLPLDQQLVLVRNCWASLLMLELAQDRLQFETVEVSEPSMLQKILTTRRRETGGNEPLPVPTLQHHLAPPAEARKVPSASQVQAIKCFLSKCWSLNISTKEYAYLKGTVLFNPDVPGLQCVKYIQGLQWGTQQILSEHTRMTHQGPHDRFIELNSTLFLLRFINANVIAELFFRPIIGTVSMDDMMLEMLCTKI
hgDAF12 agonist – H. glycines DAF-12 receptor agonists, primary screen, cell-based, luminescence, HEK293, GAL4 fusion, UAS-luciferase. HEK293 GAL4-hgDAF12 UAS-luciferase reporter, agonist luminescence; normalized to butyrate control. 370,000 compounds, 1.8% hits. activation, % at 6.8 µM;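 active means activation above a cutoff set at the mean of all screened compounds plus 3 SD, cut at about 10% in these data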
DAX1 inh-2 – DAX1 (NR0B1) inhibitors on StAR promoter, primary screen, cell-based, luminescence, SF-1 (NR5A1), full-length DAX-1; HEK293T StAR-luciferase reporter, SF-1/DAX-1 repression relief; inhibition, % at 6.8 µM; 370,000 compounds, 1.1% hits; AID 652010, 2013;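 active means inhibition above the mean over all tested compounds plus 3 SD, cut at about 3.6% in these data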;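 further: higher inhibition means more luminescence from relief of DAX-1 repression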
ssDAF12 agonist – S. stercoralis DAF-12 nuclear receptor activators, primary screen, cell-based, luminescence, HEK293, GRIP1 co-expression, lit1-tk-luc; Nuclear hormone receptor DAF-12 (Strongyloides stercoralis); HEK293 ssDAF-12/GRIP1 lit1-tk-luc reporter; % of 3 µM dafachronic acid response; activation, % at 6.8 µM; 370,000 compounds, 1% hits;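 active means activation above the mean over all tested compounds plus 3 SD, cut at about 0.9% in these data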
hcDAF12 agonist – H. contortus DAF-12 nuclear receptor activators, primary screen, cell-based, luminescence, HEK293, lit1-tk-luc reporter | activation, % at 6.8 µM | AID 652067, 2013 | 370,000 compounds, 1.4% hits | HEK293 hcDAF-12 lit1-tk-luc reporter; 0% DMSO, 100% Δ7-dafachronic acid;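 active means activation above the mean of all tested compounds plus 3 SD, cut at about 5.5% in these data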
A number is an active result. Only some compounds are listed: those with a hit (about 4.1% of all), similar ones and a draw of the others.

How did CCOC(=O)Cn1cc(CN2C(C(=O)OC)CN(Cc3ccc(OC)cc3)CCS2(=O)=O)nn1 (configuration not stated) do in these assays?
hgDAF12 agonist: inactive; DAX1 inh-2: inactive; ssDAF12 agonist: inactive; hcDAF12 agonist: inactive

How did C#CCNC(=O)C[C@H]1C[C@@]2(C(=O)OC)C(=C[C@H](COCc3ccccc3)O[C@@H]2C)N(CCc2ccc(OC)c(OC)c2)C1=O do in these assays?
hgDAF12 agonist: inactive; DAX1 inh-2: inactive; ssDAF12 agonist: inactive; hcDAF12 agonist: inactive

How did CC(C)c1ccc(NC(=O)N2CCc3ccccc3C2)cc1 do in these assays?
DAX1 inh-1: inactive; hgDAF12 agonist: inactive; DAX1 inh-2: inactive; ssDAF12 agonist: inactive; hcDAF12 agonist: 5.8

What do the screens show for `CC(C)C(=O)Nc1cccc(NC(=O)c2cccc([N+](=O)[O-])c2)c1`?
DAX1 inh-1: 5.5; hgDAF12 agonist: inactive; DAX1 inh-2: inactive; ssDAF12 agonist: inactive; hcDAF12 agonist: inactive

Results for COc1ccc(NC(=O)Nc2ccc3c(c2)OCO3)c(C)c1 ?
DAX1 inh-1: inactive; hgDAF12 agonist: inactive; DAX1 inh-2: 4.4; ssDAF12 agonist: inactive; hcDAF12 agonist: inactive

What do the screens show for `O=C(NCCc1ccccc1)c1cnc2sccn2c1=O`?
DAX1 inh-1: inactive; hgDAF12 agonist: 10.7; DAX1 inh-2: inactive; ssDAF12 agonist: inactive; hcDAF12 agonist: inactive

What do the screens show for `OCCNc1cc(Cl)ncn1`?
DAX1 inh-1: inactive; hgDAF12 agonist: inactive; DAX1 inh-2: inactive; ssDAF12 agonist: inactive; hcDAF12 agonist: inactive

How did COc1ccc(S(=O)(=O)N2CCN(C(=O)c3ccc(=O)[nH]n3)CC2)cc1OC do in these assays?
DAX1 inh-1: 7.5; hgDAF12 agonist: inactive; DAX1 inh-2: inactive; ssDAF12 agonist: inactive; hcDAF12 agonist: inactive

How did O=[N+]([O-])c1cc(S(=O)(=O)Nc2ccccc2)ccc1Nc1ccccc1 do in these assays?
DAX1 inh-1: inactive; hgDAF12 agonist: inactive; DAX1 inh-2: inactive; ssDAF12 agonist: 1.6; hcDAF12 agonist: inactive

Results for COC(=O)c1cn(Cc2cccnc2)c(=O)c2ccccc12 ?
DAX1 inh-1: inactive; hgDAF12 agonist: inactive; DAX1 inh-2: inactive; ssDAF12 agonist: 0.9; hcDAF12 agonist: inactive

How did O=C(/C=C\Nc1ccccn1)c1ccc(Cl)cc1 do in these assays?
DAX1 inh-1: inactive; hgDAF12 agonist: inactive; DAX1 inh-2: 4.2; ssDAF12 agonist: inactive; hcDAF12 agonist: inactive

Results for CC(=O)Nc1nc2ccccc2n1Cc1ccc(Cl)cc1 ?
DAX1 inh-1: inactive; hgDAF12 agonist: inactive; DAX1 inh-2: inactive; ssDAF12 agonist: inactive; hcDAF12 agonist: inactive

Results for Cc1cccc(OCc2nc(-c3nonc3N)no2)c1C ?
DAX1 inh-1: inactive; hgDAF12 agonist: 11; DAX1 inh-2: inactive; ssDAF12 agonist: inactive; hcDAF12 agonist: inactive

Results for CN1CCN(C(=S)c2ccc(-c3cccc([N+](=O)[O-])c3)o2)CC1 ?
DAX1 inh-1: 7.9; hgDAF12 agonist: inactive; DAX1 inh-2: inactive; ssDAF12 agonist: inactive; hcDAF12 agonist: 6.5

How did O=C(NCCCN1CCOCC1)c1ccccc1N1C(=O)[C@@H]2Cc3c([nH]c4ccccc34)C(c3ccccc3)N2C1=O (some centres not stated) do in these assays?
hgDAF12 agonist: inactive; DAX1 inh-2: inactive; ssDAF12 agonist: inactive; hcDAF12 agonist: 5.8

How did CCOc1ccccc1OC(=O)c1cc2ccccc2oc1=O do in these assays?
DAX1 inh-1: inactive; hgDAF12 agonist: inactive; DAX1 inh-2: inactive; ssDAF12 agonist: inactive; hcDAF12 agonist: inactive

How did c1ccc(-c2cnc(-c3ccccn3)nn2)cc1 do in these assays?
DAX1 inh-1: inactive; hgDAF12 agonist: 11; DAX1 inh-2: inactive; ssDAF12 agonist: inactive; hcDAF12 agonist: inactive

What do the screens show for `COc1ccc(/C=N/N=C(\N)c2nonc2N)cc1OC`?
DAX1 inh-1: inactive; hgDAF12 agonist: inactive; DAX1 inh-2: inactive; ssDAF12 agonist: inactive; hcDAF12 agonist: inactive

What do the screens show for `Cc1ccc(S(=O)(=O)Nc2c(C(=O)O)[nH]c3ccccc23)cc1C`?
DAX1 inh-1: inactive; hgDAF12 agonist: inactive; DAX1 inh-2: inactive; ssDAF12 agonist: inactive; hcDAF12 agonist: 5.8

What do the screens show for `CC(SCC(=O)O)c1nc2ccccc2[nH]1` (configuration not stated)?
DAX1 inh-1: inactive; hgDAF12 agonist: inactive; DAX1 inh-2: inactive; ssDAF12 agonist: 1.0; hcDAF12 agonist: inactive

Results for COc1cccc2cc(-c3nc4ccccc4o3)c(=O)oc12 ?
DAX1 inh-1: 4.4; hgDAF12 agonist: 11; DAX1 inh-2: inactive; ssDAF12 agonist: inactive; hcDAF12 agonist: inactive

How did O=C(NC1=NCCS1)c1ccccc1Cl do in these assays?
DAX1 inh-1: inactive; hgDAF12 agonist: inactive; DAX1 inh-2: inactive; ssDAF12 agonist: inactive; hcDAF12 agonist: inactive

Results for O=C(Nc1nc2ccccc2[nH]1)c1ccc(Cl)cc1 ?
DAX1 inh-1: inactive; hgDAF12 agonist: inactive; DAX1 inh-2: inactive; ssDAF12 agonist: inactive; hcDAF12 agonist: 5.8

How did CCN1C[C@@H]2[C@@H]3C(=O)N(C)C(=O)[C@@H]3[C@](Cc3ccccc3)(C1=O)N2C(=O)c1ccc(Cl)cc1 do in these assays?
DAX1 inh-1: inactive; hgDAF12 agonist: inactive; DAX1 inh-2: inactive; ssDAF12 agonist: inactive; hcDAF12 agonist: inactive

What do the screens show for `O=C(O)CCC(=O)/C=C/c1ccccc1`?
DAX1 inh-1: inactive; hgDAF12 agonist: inactive; DAX1 inh-2: inactive; ssDAF12 agonist: inactive; hcDAF12 agonist: inactive

How did CC(=O)NC(=S)Nc1sc2c(c1C#N)CCCCC2 do in these assays?
DAX1 inh-1: inactive; hgDAF12 agonist: 12; DAX1 inh-2: inactive; ssDAF12 agonist: inactive; hcDAF12 agonist: inactive

What do the screens show for `CCCc1ccc2oc(C(=O)N3CCN(c4cnccn4)CC3)c(C)c2c1`?
DAX1 inh-1: inactive; hgDAF12 agonist: inactive; DAX1 inh-2: inactive; ssDAF12 agonist: inactive; hcDAF12 agonist: inactive

How did CCCCCn1nnnc1C1(C)CCCC(=O)N1Cc1ccco1 (configuration not stated) do in these assays?
hgDAF12 agonist: inactive; DAX1 inh-2: inactive; ssDAF12 agonist: inactive; hcDAF12 agonist: inactive

Results for COc1cccc(NC(=O)Cc2nnc(SCC(=O)NC3=NCCS3)n2C)c1 ?
DAX1 inh-1: inactive; hgDAF12 agonist: inactive; DAX1 inh-2: inactive; ssDAF12 agonist: inactive; hcDAF12 agonist: inactive

How did Cc1ccc(S(=O)(=O)Nc2ccc(-c3nc4ccc(C)cc4s3)cc2)cc1 do in these assays?
DAX1 inh-1: inactive; hgDAF12 agonist: inactive; DAX1 inh-2: inactive; ssDAF12 agonist: inactive; hcDAF12 agonist: inactive

Results for C=CCn1c(C)cc(C2=NNC(=Nc3ccc(C)cc3)SC2)c1C ?
DAX1 inh-1: inactive; hgDAF12 agonist: inactive; DAX1 inh-2: inactive; ssDAF12 agonist: inactive; hcDAF12 agonist: inactive

Screens from PubChem.
